# Assay outcomes: PubChem BioAssay, National Center for Advancing Translational Sciences (NCATS)
# Vaccinia Venus = inhibitors of vaccinia virus (Venus reporter); Vaccinia virus Venus reporter expression, fluorescence; 330,000 tested, 0.46% active; AID 720580; Potency, µM (top dose mostly 36.5 µM), for inactives: at the top dose activity change, negative = inhibition, hits mostly inhibitors; calls by dose curve; tested in A549 cells; further: nearly all actives have a fitted effect of over 30% in size
# Pf growth 96h = P. falciparum growth inhibition at 96 hours; 320,000 tested, 6.9% active; P. falciparum luciferase reporter growth, 96 h; Potency, µM (highest dose often 28.7 µM), for inactives: top-dose activity change, negative = inhibition, hits mostly inhibitors; AID 504834
#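 Parasite growth measured via integrated firefly luciferase reporter in P. falciparum. Infected erythrocytes at 2% hematocrit, 0.05% parasitemia final were treated 96 hours at 37 C under 5% CO2, and luminescence was read.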
# Pf growth 48h = P. falciparum growth inhibition at 48 hours (one generation) | 310,000 tested, 5.9% active | AID 504832 | Potency, µM (series often up to 28.7 µM), inactives show at the top dose activity change, negative = inhibition, most hits filed as inhibitors | P. falciparum luciferase growth in erythrocytes, 48 h
#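 Erythrocytes infected with P. falciparum carrying an integrated firefly luciferase reporter (2% hematocrit, 0.1% parasitemia final) were exposed to compounds in RPMI 1640 with 0.5% Albumax at 37 C, 5% CO2. Growth inhibition was scored as reduced luminescence.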
# AMA1 RON2 block = inhibitors of Plasmodium falciparum AMA1-RON2 interaction; AlphaScreen AMA1-biotinylated RON2 peptide binding; Potency, µM (series often up to 58.2 µM), without a hit: at the top dose activity change, negative = inhibition, most hits filed as inhibitors; 360,000 tested, 0.2% active; AID 720542;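 further: 0% = vehicle wells and -100% = peptide control; nearly all actives have a fitted effect of over 45% in size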
#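 AMA1 (3D7) with his tag at 25 nM final met compounds first, then biotinylated RON2 peptide at 25 nM; detection used donor plus acceptor beads, 10 µg/mL apiece, read by AlphaScreen after 30 min at room temperature.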
# VACV mCherry inh = inhibitors of vaccinia virus infection (mCherry reporter signal); Potency, µM (doses to about 36.5 µM), inactives show top-dose activity change, negative = inhibition, hits mostly inhibitors; AID 720579; Vaccinia virus mCherry reporter infection, fluorescence; 310,000 tested, 0.63% active; calls by dose curve; tested in A549 cells; further: nearly all actives have a fitted effect of over 35% in size
# The depositor's hits bear a star; i = inactive; u = inconclusive; x = no result given; [ ] = another dose, or the depositor's remark. Shown are actives, neighbours in structure and some others; about 8.7% of the full set was active somewhere. Unless noted, the call rests on the fitted dose curve; in most records, active means well fitted curve in the direction sought with a large enough effect; inconclusive means small, poorly fitted or top-dose-only effect, or another doubt; inactive means no such curve, though single readings can be large; an effect the other way counts as inactive or inconclusive. Unless noted, on the % scale 0 is the no-effect control and ±100 the full control effect; potency means the concentration at half of the fitted maximal effect.
SMILES,Vaccinia Venus,Pf growth 96h,Pf growth 48h,AMA1 RON2 block,VACV mCherry inh
COc1ccc(-c2noc(N3CCC(C(=O)Nc4ccc(F)cc4)CC3)n2)cc1,-23%,-5%,-18%,7%,i
Nc1cc(=O)[nH]c(SCc2nnnn2-c2ccc(Cl)cc2)n1,-21%,0.21µM*,12%,17%,i
Cc1ccc(NC(=O)C(NC2CCCc3ccccc32)c2ccccc2)c([N+](=O)[O-])c1 (stereo unspecified),-6%,u,13µM*,-15%[2.32 µM],i
CC#CCCC(=O)N1C=Cc2ccccc2C1C#N (stereo unspecified),-16%,0%,2.3µM*,-3%,i
Cc1nn(C)c(C)c1/C=C(/C(=O)C(C)(C)C)n1cncn1,-1%,-25%,-13%,3%,-14%
COc1ccccc1Nc1nnc(SCC(=O)Nc2nc(-c3ccc(F)cc3)cs2)s1,u,13µM*,1%,39%,i
CC(C)(C)C1CCC(OC(=O)C[N+]2(C)CCCCC2)CC1 (stereo unspecified),-5%,-1%,12µM*,-6%,i
COc1ccccc1CNC(=O)c1ccc2[nH]c(C)c(C)c2c1,-13%,x,x,x,-9%
O=C(O)CCCCCCCCCCP(=O)(c1ccccc1)c1ccccc1,-6%,u,u,10%,4%
O=S(=O)(c1ccc(N2CCN(S(=O)(=O)c3ccc4c(c3)OCCO4)CC2)nc1)N1CCCC1,x,-8%,13µM*,-8%,x
CN(C)S(=O)(=O)c1ccc(Cl)c(NC(=O)CN2CCCCCC2)c1,-15%,-1%,u,0%,i
Cc1ccc(-n2nnnc2SCC(=O)NCC2(N3CCCCC3)CCCCC2)c(C)c1,x,7.4µM*,10µM*,-6%,x
O=C(Nc1cccnc1)c1cccc(S(=O)(=O)N2CCCCC2)c1,-9%,-17%,-22%,24%,i
CC(=O)N1CCc2c(sc(NC(=O)c3ccc([N+](=O)[O-])o3)c2C(N)=O)C1,5µM*,x,x,53%,1.8µM*
Cc1ccc(C)c(Nc2ncccc2C(=O)NCc2cccs2)c1,u,9.3µM*,13%,-5%[2.32 µM],u
Cc1c(NS(=O)(=O)c2cc(C(=O)N3CCCC(C)C3)ccc2Cl)c(=O)n(-c2ccccc2)n1C (stereo unspecified),5%,x,x,-9%,-14%
O=C(Nc1ccc(F)cc1)c1ccc2c(=O)n3c(nc2c1)CCCCC3,-8%,4.7µM*,87%,-4%,-7%
CCOc1ccc(NC(=O)c2cccc(-n3cnnn3)c2)cc1,x,-20%,5%,-2%,x
COc1cc(/C=C(\C#N)c2nc3ccc(C)cc3[nH]2)c([N+](=O)[O-])cc1OC,-23%,u,u,-9%,-27%
COc1ccccc1-c1sc2ccccc2c1-c1ccccc1OC,-4%,2.6µM*,13µM*,-11%,i
COc1cc(CN2CC(=O)N(c3cccc(Cl)c3C)C2=S)cc(OC)c1OC,x,0%,2.6µM*,-10%,x
CCc1ccccc1NC(=O)Cn1c(=O)n(Cc2ccco2)c(=O)c2ccccc21,-8%,x,x,x,-9%
COc1cc(-c2nc(-c3ccccc3)c(-c3ccc(Br)cc3)[nH]2)cc(OC)c1O,-13%,x,x,x,-19%
CCC1CSC(Nc2ccc(C(=O)/C=C/c3ccc(OC)c(OC)c3)cc2)=N1 (stereo unspecified),u,u,u,4%,11µM*
COc1ccc(CCn2cc3c(c2-c2ccccc2Br)c(=O)n(C)c(=O)n3C)cc1OC,4%,x,x,x,-4%
SMILES,Vaccinia Venus,Pf growth 96h,Pf growth 48h,AMA1 RON2 block,VACV mCherry inh
CCCOc1ccc(C(=O)NNC(=S)NC(=O)c2ccco2)cc1,u,u,u,78%,11µM*
Cc1ccc(C(=O)Nc2cc(C(F)(F)F)ccc2N2CCCCC2)cc1[N+](=O)[O-],-12%,19%,13µM*,0%,x
CCCCOc1cccc(NC(=O)c2cccc(C(=O)Nc3cccc(OCCCC)c3)c2)c1,-1%[7.34 µM],x,x,x,6%[7.34 µM]
CCOC(=O)c1cc(-c2csc(N/N=C/c3ccccc3Cl)n2)on1,-7%,2.6µM*,u,21%,-17%
NS(=O)(=O)c1ccc(N2N=C(c3ccc(Br)cc3)CC2c2ccc(F)cc2)cc1 (stereo unspecified),11µM*,u,u,46%,16µM*
CCc1nnc2c(Nc3cccc(F)c3)nc3ccc(C(=O)c4ccccc4)cc3n12,-6%,x,x,x,-12%
COC(=O)Cn1nnc(N2CCOCC2)n1,-10%,-8%,24%,6%,-3%
CCOC(=O)c1cc(-c2ccccc2)nc2nc(N(CC)CC)sc12,-20%,12µM*,9.3µM*,97%,-10%
CC(C)Oc1ccc(C(CC(=O)NCCCN(C)C)c2ccc(F)cc2)cc1 (stereo unspecified),-18%,12µM*,u,-5%[2.32 µM],-19%
Fc1ccc(C[n+]2c(-c3ccccc3)cc(-c3ccccc3)cc2-c2ccccc2)cc1,u,0.37µM*,0.93µM*,7%,i
COc1ccc(C2=CC(=O)OC(C)(c3ccccc3)O2)cc1 (stereo unspecified),-12%,96%,12µM*,-2%,-26%
O=C(Nc1ccccc1-c1ccccc1)c1ccc(=O)[nH]n1,-12%,15µM*,81%,4%,-11%
Cc1cc(C)c(S(=O)(=O)Nc2ccc(O)cc2)cc1C,x,11%,-21%,-15%,x
CCN(CC)CC(=O)N1CCCC(N2CCN(c3cccc(C(F)(F)F)c3)CC2)C1 (stereo unspecified),x,9.3µM*,2%,0%,x
CCOC(=O)c1ccc(NC(=O)c2cn3c4c(ccc(Cl)c4c2=O)OC(C)C3)cc1 (stereo unspecified),-2%,x,x,x,-1%
CCn1ccnc1CN(C)Cc1cn(-c2ccc(C)cc2)nc1-c1cccc(C)c1,-26%,u,6.6µM*,17%,-10%
CN(CCCCCCCCCCN(C)C(=O)Oc1cccc([N+](C)(C)C)c1)C(=O)Oc1cccc([N+](C)(C)C)c1,-13%,0.074µM*,0.12µM*,-19%,-18%
CCOC(=O)C1=C(C)NC(C)=C(C(=O)OCCNC(=O)c2cccnc2)C1c1cccc([N+](=O)[O-])c1 (stereo unspecified),-20%,9.3µM*,u,-3%,-15%
C[N+]1(CC(=O)c2ccc3ccccc3c2)CCOCC1,7%,x,x,x,14%
CCn1ncc(C2=NOC(C(=O)Nc3cnn(C45CC6CC(CC(C6)C4)C5)c3)C2)c1C (stereo unspecified),x,0%,5.9µM*,7%,x
Cc1cc(C)cc(NC(=O)c2ncn(-c3ccccc3)n2)c1,-1%,x,x,x,-5%
Cc1ccccc1Nc1nc(N)nc(COC(=O)c2ccc(O)cc2)n1,-15%,2.6µM*,u,10%,-19%
CC(C)c1nc(C(=O)N2CCCC(N3CCN(c4cccc(Cl)c4)CC3)C2)cs1 (stereo unspecified),-14%,3.7µM*,u,-3%,-21%
Cc1ccc(NC(=O)C2CCCN(c3ncnc4c3nc3n4CCCCC3)C2)nc1 (stereo unspecified),-25%,1%,u,0%,i
